Among the data in PMC11062922 (Nature Chemical Biology, 2023) are potency estimated from few doses values, retold here.

What all share (design): species or system human, MV4-11 + K-562 + COLO205 + SK-N-BE2 + OVCAR-8
One experiment concerns BMPR1B. The conditions noted are these: read-out: apparent Kd, compound concentrations: 100 nM and 1000 nM (sheet 'Samples'), n = 1.
The next experiment concerns TGFBR1. The conditions noted are these: read-out: apparent Kd, n = 1.
In another experiment the test system is JAK2. As to conditions: read-out: apparent Kd, compound concentrations: 100 nM and 1000 nM (sheet 'Samples'), n = 1.
The next experiment relates to PRKD3. The conditions noted are these: read-out: apparent Kd, compound concentrations: 100 nM and 1000 nM (sheet 'Samples'), n = 1.
Another experiment deals with DDR2. The conditions noted are these: read-out: apparent Kd, compound concentrations: 100 nM and 1000 nM (sheet 'Samples'), n = 1.
For the next experiment, the system named is EPHA5. As to conditions: read-out: apparent Kd, compound concentrations: 100 nM and 1000 nM (sheet 'Samples'), n = 1.
The next experiment relates to EPHB1. The conditions noted are these: read-out: apparent Kd, compound concentrations: 100 nM and 1000 nM (sheet 'Samples'), n = 1.
The next experiment concerns FLT4. The conditions noted are these: read-out: apparent Kd, n = 1.
A further experiment has as its system PRKD2. The conditions noted are these: read-out: apparent Kd, compound concentrations: 100 nM and 1000 nM (sheet 'Samples'), n = 1.
In the next experiment the test system is AKT1. As to conditions: read-out: apparent Kd, n = 1.
The subject of another experiment is AKT2. As to conditions: read-out: apparent Kd, n = 1.
In a further experiment the test system is RIOK2. As to conditions: read-out: apparent Kd, n = 1.
A further experiment deals with ACAD8. The conditions noted are these: read-out: apparent Kd; compound concentrations: 100 nM and 1000 nM (sheet 'Samples'), CATDS: 1.7028042656885199E-2; n = 1.
The next experiment concerns AURKB. As to conditions: read-out: apparent Kd, compound concentrations: 100 nM and 1000 nM (sheet 'Samples'), n = 1.
Another experiment has as its system TNK2. The conditions noted are these: read-out: apparent Kd, compound concentrations: 100 nM and 1000 nM (sheet 'Samples'), n = 1.
For the next experiment, the system named is PLK4. As to conditions: read-out: apparent Kd, compound concentrations: 100 nM and 1000 nM (sheet 'Samples'), n = 1.
Another experiment relates to MAPK14. As to conditions: read-out: apparent Kd; compound concentrations:100 nM and 1000 nM (sheet 'Samples'); n = 1.
For the next experiment, the system named is CDK17. The conditions noted are these: read-out: apparent Kd; compound concentrations: 100 nM and 1000 nM (sheet 'Samples'), CATDS: 3.3819881865538602E-2; n = 1.
The next experiment concerns EPHB6. As to conditions: read-out: apparent Kd; compound concentrations: 100 nM and 1000 nM (sheet 'Samples'), CATDS: 1.8057075383437201E-2; n = 1.
[1] abbreviates: compound concentrations:100 nM and 1000 nM (sheet 'Samples').

Where two headings read alike, the source gives them in different places.

Turning to `COc1cccc(-n2ncc3c(N/N=C/c4ccc(C(=O)NCCN(C)C)cc4)ncnc32)c1.Cl` [GW784307A], the potency estimated from few doses in the experiment with BMPR1B (CATDS: 3.8430447981996803E-2) is 486 nM; in the experiment with TGFBR1 (compound concentrations: 100 nM and 1000 nM (sheet 'Samples'), CATDS: 3.91809843911003E-2), 460 nM.
With `NC1=NC(=O)/C(=C/c2ccc3ncccc3c2)S1` [RO4569139-000], the potency estimated from few doses in the experiment on JAK2 (CATDS: 8.9240627559774202E-2) was 708 nM; with PRKD3 (CATDS: 6.7072777002688294E-2), 1930 nM.
For `Cc1ccc(O)cc1Nc1ccnc2cc(-c3ccc(CN4CCCCC4)o3)ccc12` [GW557777X], the potency estimated from few doses was 73.2 nM in the experiment on BMPR1B (CATDS: 2.1920480328631101E-2); 800 nM in the experiment on DDR2 (CATDS: 1.39203861332134E-2); 15.6 nM with EPHA5 (CATDS: 3.4723791615605203E-2); 1.47 nM in the experiment with EPHB1 (CATDS: 9.2243435191231293E-2); 1020 nM in the experiment with FLT4 (compound concentrations: 100 nM and 1000 nM (sheet 'Samples'), CATDS: 1.3507307153085599E-2); 83.5 nM with PRKD2 (CATDS: 2.1213632342937001E-2). Besides, the potency estimated from few doses in the experiment with PRKD3 (CATDS: 1.7058744664209799E-2) was 226 nM; in the experiment on TGFBR1 (compound concentrations: 100 nM and 1000 nM (sheet 'Samples'), CATDS: 1.55635860325104E-2) it was 377 nM.
Turning to `CS(=O)(=O)CCNCc1ccc(-c2ccc3ncnc(Nc4ccc(OCc5cccc(F)c5)c(C(F)(F)F)c4)c3c2)o1` [GW576484X], the potency estimated from few doses in the experiment on AKT1 (compound concentrations: 100 nM and 1000 nM (sheet 'Samples'), CATDS: 4.8644382119909499E-2) is 2100 nM; with AKT2 (compound concentrations: 100 nM and 1000 nM (sheet 'Samples'), CATDS: 4.5987801057845099E-2), 2420 nM; with EPHA5 (CATDS: 6.1198720687785702E-2), 1290 nM; with RIOK2 (compound concentrations: 100 nM and 1000 nM (sheet 'Samples'), CATDS: 5.8358702635658101E-2), 1410 nM.
Take `Cl.Oc1cccc(Nc2ccnc3cc(-c4ccncc4)ccc23)c1` [GW494601A]: the potency estimated from few doses with BMPR1B (CATDS: 3.10657492682959E-2) was 211 nM; with EPHA5 (CATDS: 3.7293479964616502E-2) it was 113 nM; in the experiment on EPHB1 (CATDS: 2.51104508673669E-2) it was 479 nM; in the experiment on FLT4 (compound concentrations: 100 nM and 1000 nM (sheet 'Samples'), CATDS: 2.2541605457452998E-2) it was 773 nM; with TGFBR1 (compound concentrations: 100 nM and 1000 nM (sheet 'Samples'), CATDS: 2.26052406331183E-2), 762 nM.
On to `Cc1cccc(Nc2nc(NCCN)ncc2C(N)=O)c1` [GSK1292139B], for which the figures for the potency estimated from few doses with PRKD2 (CATDS: 7.4938194739321201E-2) and with PRKD3 (CATDS: 6.9928558616796505E-2) were 1250 nM and 1540 nM, respectively.
As to `CS(=O)(=O)Cc1ccc(Nc2nccc(-c3c(-c4cccc(NC(=O)C5CCCCC5)c4)nn4ncccc34)n2)cc1` [GSK350559A], the potency estimated from few doses in the experiment on FLT4 (setting [1]) was 995 nM.
Regarding `COc1ccc(Nc2nccc(N3CCC(NC(=O)Nc4ccc5c(c4)OCO5)C3)n2)cc1` (stereo not shown) [GSK1379745A], the potency estimated from few doses in the experiment with AKT1 (compound concentrations: 100 nM and 1000 nM (sheet 'Samples'), CATDS: 3.7255828319427503E-2) was 1760 nM; in the experiment on AKT2 (compound concentrations: 100 nM and 1000 nM (sheet 'Samples'), CATDS: 4.5642212363568399E-2), 1150 nM; in the experiment with BMPR1B (CATDS: 0.106136196425884), 316 nM; with RIOK2 (compound concentrations: 100 nM and 1000 nM (sheet 'Samples'), CATDS: 4.3222091528321002E-2), 1280 nM.
On to `Cc1ccc(O)cc1Nc1ccnc2cc(-c3ccccn3)ccc12.Cl` [GW440139A], for which the potency estimated from few doses in the experiment with BMPR1B (CATDS: 2.7107507605443299E-2) is 941 nM; in the experiment with EPHA5 (CATDS: 4.7155213926178503E-2), 97.2 nM; in the experiment on EPHB1 (CATDS: 5.4162955802276501E-2), 67.7 nM; in the experiment with TGFBR1 (compound concentrations: 100 nM and 1000 nM (sheet 'Samples'), CATDS: 4.4422303259643102E-2) it was 115 nM.
With `Cl.Cl.Cl.c1ccc(Oc2ccc(Nc3ccnc4cc(-c5ccc(CN6CCNCC6)o5)ccc34)cc2)nc1.c1ccc(Oc2ccc(Nc3ccnc4cc(-c5ccc(CN6CCNCC6)o5)ccc34)cc2)nc1` [GW567142A], the potency estimated from few doses is 2040 nM with ACAD8; 1660 nM with AKT1 (compound concentrations: 100 nM and 1000 nM (sheet 'Samples'), CATDS: 1.79490160981602E-2); 1790 nM in the experiment with AKT2 (compound concentrations: 100 nM and 1000 nM (sheet 'Samples'), CATDS: 1.7589072796327002E-2); 952 nM in the experiment on AURKB (CATDS: 2.12373497583834E-2); 1380 nM with RIOK2 (compound concentrations: 100 nM and 1000 nM (sheet 'Samples'), CATDS: 1.8917557706548099E-2); 47.3 nM in the experiment with TNK2 (CATDS: 8.9201711222799504E-2).
As to `CN1C(=O)c2ccccc2N(C)c2nc(Nc3cnn(C4CCNCC4)c3)ncc21` [XMD-17-51], the potency estimated from few doses in the experiment with AURKB (CATDS: 0.169613052671825) is 6.84 nM; with BMPR1B (CATDS: 1.5845545997130402E-2), 986 nM; with DDR2 (CATDS: 2.76833558022507E-2) it was 189 nM; with JAK2 (CATDS: 1.8456350462982201E-2), 580 nM; in the experiment with PLK4 (CATDS: 4.7474552673817297E-2), 56.7 nM; in the experiment on PRKD2 (CATDS: 1.4106382440731599E-2), 1620 nM. Besides, the potency estimated from few doses in the experiment on PRKD3 (CATDS: 1.40532268775709E-2) was 1650 nM; in the experiment on TGFBR1 (compound concentrations: 100 nM and 1000 nM (sheet 'Samples'), CATDS: 2.2276499347081799E-2) it was 333 nM.
Regarding `NC(=O)c1cccc(Nc2nccc(Nc3cccc4[nH]ncc34)n2)c1` [GW782612X], the potency estimated from few doses in the experiment on DDR2 (CATDS: 3.15347900030735E-2) is 2580 nM; in the experiment with TGFBR1 (compound concentrations: 100 nM and 1000 nM (sheet 'Samples'), CATDS: 5.60805138513292E-2), 406 nM.
Consider `Cc1cccc(-c2cc(-c3c[nH]nc3-c3ccccn3)ccn2)c1` [GW679395X], for which the potency estimated from few doses is 1770 nM in the experiment on AKT1 (setting [1]); 2340 nM with AKT2 (setting [1]); 1290 nM in the experiment on MAPK14; 1630 nM in the experiment with RIOK2 (setting [1]); 2190 nM with TGFBR1 (setting [1]).
On to `COc1ccccc1CNC1=NC(=O)/C(=C/c2ccc3ncccc3c2)S1` [RO4503315-000], for which, in the experiment on JAK2 (CATDS: 8.0204348967342395E-2), the potency estimated from few doses was 755 nM.
With `CC(C)c1nc(-c2cccc(NS(=O)(=O)c3ccccc3)c2)c(-c2ccnc(Nc3ccc4c(c3)CN(C)CC4)n2)s1` [GSK1649598A], the potency estimated from few doses with CDK17 is 124 nM; in the experiment on EPHB6 it was 489 nM; in the experiment with FLT4 (compound concentrations: 100 nM and 1000 nM (sheet 'Samples'), CATDS: 1.55100813228086E-2) it was 772 nM; in the experiment on PLK4 (CATDS: 4.8867140762819797E-2), 66.8 nM; in the experiment on PRKD2 (CATDS: 5.2743679485786801E-2), 59.3 nM; in the experiment with PRKD3 (CATDS: 3.0357950556932599E-2), 152 nM. For the same molecule, the potency estimated from few doses with TNK2 (CATDS: 1.5113768238236E-2) was 842 nM.
